RecA splice inh – Mtb RecA intein splicing inhibitors, primary screen, biochemical, fluorescence, HTS. inhibition, % (test concentration not listed). cell-free RecA intein splicing. 0.75% of 290,000 active. AID 2221, 2009. Protein RecA (Mycobacterium tuberculosis (strain ATCC 25618 / H37Rv)), P9WHJ3; in the data active means inhibition above about 30%;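 further: 0% = vehicle wells and 100% = reference inhibitor control wells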
Mtb UGM inh – M. tuberculosis UGM enzyme inhibitors, primary screen, biochemical, fluorescence polarization, single point. UDP-galactopyranose mutase (Mycobacterium tuberculosis (strain ATCC 25618 / H37Rv)), …. purified UGM, fluorescence polarization probe displacement. inhibition, % at 10 µM. 0.06% of 320,000 active. AID 504406, 2011; in the data active means inhibition above about 10%, passing the limit was not always enough
Rv3671c protease – Rv3671c serine protease inhibitors, primary screen, biochemical, fluorescence polarization, M. tuberculosis H37Rv; inhibition, % at 5.96 µM; 0.048% of 320,000 active; in the data active means inhibition above about 38%;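 further: extracellular domain of Rv3671c used as enzyme; 0% = enzyme with DMSO and 100% = no enzyme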
Mtb hypoxia inh – PubChem AID 1159583; M. tuberculosis hypoxia-regulated fluorescent reporter, fluorescence; fluorescence inhibition, % (test concentration not listed); 0.1% of 300,000 active; in the data active means fluorescence inhibition mostly above about 23%, no sharp cut-off; inactive means mostly below about 17%
Mtb bLac sens – beta-lactam sensitization of Mtb H37Rv, H37Rv; inhibition, % at 25 µM; 0.27% of 330,000 active; AID 434955, 2010; M. tuberculosis H37Rv growth with meropenem, percent inhibition;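 further: growth measured after seven days incubation then overnight dye step; 0% = bacteria only wells and 100% = bacteria with antibiotic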
GFP chromo cs – counter-screen: blocks GFP chromophore formation, dose response, counter-screen, biochemical, fluorescence, homogeneous. EC50, µM. 83% of 2,100 active. cell-free GFP chromophore formation. shares compounds with RecA splice inh. AID 434968, 2010
The depositor's hits bear a star. Shown are actives, neighbours in structure and some others; about 0.77% of the full set was active somewhere. Unless noted, how the calls were made is not given here.

COc1ccc(N=Nc2c(C)[nH][nH]c2=O)cc1 was read as Mtb UGM inh 0.8, Rv3671c protease -15.3, Mtb hypoxia inh 10.6 and Mtb bLac sens 4.8.
COc1cc(/C=C2\C(=O)N(c3ccc(NC(C)=O)cc3)N=C2c2ccccc2)ccc1O was read as RecA splice inh 83.1*, Mtb UGM inh 5.3, Rv3671c protease -70.8, Mtb hypoxia inh 5.8, Mtb bLac sens 2.6 and GFP chromo cs >38.
C/C(CC(=O)Nc1cc(C)ccn1)=N\NC(=O)COc1cccc(C)c1 was read as RecA splice inh 94.2* and GFP chromo cs 6.99*.
Screening O=[N+]([O-])c1cc(C=Nc2cccc3c(O)cccc23)ccc1Cl returned RecA splice inh 64.4*, Mtb UGM inh 3.7, Rv3671c protease -1.9, Mtb bLac sens 27.3 and GFP chromo cs 32.5*.
`C/C(CC(=O)Nc1cc(C)ccn1)=N\NC(=O)c1ccncc1` gave RecA splice inh 75.0*, Mtb UGM inh 0.6, Rv3671c protease -19.3, Mtb bLac sens 98.6 and GFP chromo cs 17*.
O=C(NCc1cccnc1)/C(=C\c1ccc(-c2cccc(Cl)c2)o1)S(=O)(=O)c1ccccc1 was read as RecA splice inh 53.8*, Mtb UGM inh 2.2, Rv3671c protease -18.2, Mtb hypoxia inh 2.3, Mtb bLac sens 7.0 and GFP chromo cs 35.3*.
Screening O=C(CCl)N1N=C(c2ccco2)CC1c1cccs1 (configuration not stated) returned RecA splice inh 67.2*, Mtb UGM inh 0.3, Rv3671c protease 1.4, Mtb bLac sens 99.5 and GFP chromo cs 25.4*.
`Cc1ccc(NC(=O)c2sc3ncnc(N4CCN(c5ccccn5)CC4)c3c2C)c(C)c1` gave RecA splice inh 73.0*, Mtb UGM inh -2.0, Rv3671c protease -25.8, Mtb bLac sens 96.2 and GFP chromo cs >38.
Screening CCOC(=O)C1C2COc3ccccc3C2N2C(=O)N(c3ccc(C)cc3)C(=O)[C@]12C (some centres not stated) returned Mtb hypoxia inh 14.6.
For Cc1cccc(CSc2nc(N)c(C#N)c(-c3cccs3)c2C#N)c1 the results were RecA splice inh 2.5, Mtb UGM inh 4.0, Rv3671c protease -89.7, Mtb hypoxia inh 10.6 and Mtb bLac sens -10.4.
`O=C(C/C=N\OCc1c(Cl)cccc1Cl)Oc1ccc(Cl)cc1Cl` gave RecA splice inh 45.3*, Mtb UGM inh -2.8, Rv3671c protease -1.5, Mtb bLac sens -6.2 and GFP chromo cs 27.1*.
CC(C)CC1C(C#N)=C(N)Oc2c1c(=O)oc1ccccc21 (configuration not stated) was read as RecA splice inh -0.6, Mtb UGM inh -0.1, Rv3671c protease 5.4, Mtb hypoxia inh 5.6 and Mtb bLac sens -0.5.
CC1CCN(C2=NN3C(=N)/C(=C\c4ccc(OC(=O)c5ccco5)cc4)C(=O)N=C3S2)CC1 was read as RecA splice inh 5.6, Mtb UGM inh -3.7, Rv3671c protease 10.2 and Mtb bLac sens 99.1.
`COC(=O)[C@@]1(Cc2ccc(F)cc2)C2c3cc(C(=O)N4CCCC4)n(Cc4ccc(C(F)(F)F)nc4)c3CC2CN1C(=O)c1ccccc1` (some centres not stated) gave Mtb hypoxia inh 15.2.
`Cc1ccc(Sc2ccc(NC(=O)CCl)cc2)cc1C` gave RecA splice inh 65.7*, Mtb UGM inh 4.6, Rv3671c protease -27.4, Mtb hypoxia inh 13.6, Mtb bLac sens 95.5 and GFP chromo cs 7.34*.
For N=C1/C(=C\c2ccc(OC(=O)c3ccco3)cc2)C(=O)N=C2SC=NN12 the results were RecA splice inh 6.1 and Mtb hypoxia inh 1.2.
`O=C1C(Cl)=C(N2CCOCC2)C(=O)N1c1ccccc1Cl` gave RecA splice inh 85.9*, Mtb UGM inh 1.1, Rv3671c protease -16.1, Mtb hypoxia inh -3.0, Mtb bLac sens 94.5 and GFP chromo cs 5.62*.
For CC=C(C)C(=O)OC1CC(C)(C)CC2C3=CCC4[C@@]5(C)CCC(OC6OC(C(=O)O)C(O)C(OC7OCC(O)C(O)C7OC7OC(CO)C(O)C(O)C7O)C6OC6OC(CO)C(O)C(O)C6O)[C@@](C)(CO)C5CC[C@]4(C)[C@]3(C)CC(O)[C@@]12CO (some centres not stated) the results were Mtb hypoxia inh 16.8.
O=C(CCl)Nc1ccccc1Sc1ccccc1 was read as Mtb UGM inh 1.4, Rv3671c protease -2.8, Mtb hypoxia inh 13.6 and Mtb bLac sens 99.4.
O=C(C1=CC(C2CCCCC2)CC(OCc2ccc(CO)cc2)O1)N1CCOCC1 (configuration not stated) was read as Mtb hypoxia inh 4.6.
Screening Cc1cc(C)c(S(=O)(=O)/N=C2\C=C(Nc3ccc(C(=O)O)cc3)C(=O)c3ccccc32)c(C)c1 returned RecA splice inh 95.8*, Mtb UGM inh 3.7, Rv3671c protease -154.9, Mtb bLac sens 9.6 and GFP chromo cs 0.871*.
For CCCc1[nH][nH]c(=O)c1C(c1ccc(Br)cc1)C(C#N)C#N (configuration not stated) the results were RecA splice inh 65.8*, Mtb UGM inh 2.0, Rv3671c protease -6.7, Mtb hypoxia inh 7.1, Mtb bLac sens -3.9 and GFP chromo cs 10.9*.
`COC1=C(Nc2ccc(O)cc2)C(=O)c2ccccc2C1=O` gave RecA splice inh 57.9*, Mtb UGM inh 1.0, Rv3671c protease -31.9, Mtb hypoxia inh -2.4, Mtb bLac sens 6.7 and GFP chromo cs 13.1*.
O=C(NC1C(=O)NNC1c1ccc(Cl)cc1)c1ccc(F)cc1 (configuration not stated) was read as RecA splice inh 69.7*, Mtb UGM inh 1.8, Rv3671c protease -15.3, Mtb hypoxia inh 7.2, Mtb bLac sens -9.6 and GFP chromo cs 29.9*.
Screening CN1CCN(C2=C(Cl)C(=O)N(c3ccc(Cl)c(Cl)c3)C2=O)CC1 returned RecA splice inh 67.9*, Mtb UGM inh -0.5, Rv3671c protease -5.7, Mtb hypoxia inh 11.1, Mtb bLac sens 75.0 and GFP chromo cs 2.29*.
For CC(=O)NCCn1c(SCC(=O)NCc2ccco2)nc2ccccc2c1=O the results were RecA splice inh 66.6*, Mtb UGM inh -1.9, Rv3671c protease 0.0, Mtb hypoxia inh 0.4, Mtb bLac sens 9.6 and GFP chromo cs 24.9*.
Screening O=C1C=C(c2cccc(O)c2)CC(c2ccc(F)cc2)C1 (configuration not stated) returned Mtb hypoxia inh 9.5.
`COC(=O)C1CC[C@@](C)(c2ccc(OC)cc2)C1(C)C` (some centres not stated) gave Mtb hypoxia inh 13.4.

Source: PubChem BioAssay (several laboratories)
